± gives the standard deviation.
Legend:
Conditions in all cases: modulator concentration 10 µM
[1] = test system: RAW-Dual (murine macrophage reporter line); test: NF-kB reporter (SEAP) activity fold change vs agonist alone; higher = enhanced NF-kB activity
Procedure, shortened: (§1)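 Overnight stimulation with a PRR agonist followed pre-incubation for 1 hour at 37 °C with compound at 10 μM final. This was done in RAW-Dual murine macrophage reporter cells seeded at 50 000 per well in 384-well plates. NF-κB (SEAP, QUANTI-Blue absorbance at 620 nm) and IRF (Lucia luciferase, QUANTI-Luc luminescence) were read from the supernatant. Each reporter's fold change relative to the mean agonist-only control on the same plate was averaged over replicate plates.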

[2] = test system: RAW-Dual (murine macrophage reporter line); test: IRF reporter (Lucia luciferase) activity fold change vs agonist alone; higher = enhanced IRF activity
Procedure, shortened: as §1

[3] = test system: RAW-Dual (murine macrophage reporter line); test: viability score (confluency relative to resting cells, overnight) (fraction); higher = more viable, active = viable (0.7 or more)
Procedure, shortened: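 Compound was added at a final 10 μM to RAW-Dual macrophages in 384-well plates and left overnight. Confluency was imaged with IncuCyte, and two masks were generated in IncuCyte software over all imaged wells. Each viability score is confluency relative to resting cells, and a compound met the cutoff only when both masks were above 70% of resting cells.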

[4] = agonist: CpG ODN 1826 0.5 ug/mL

Row | Structure (SMILES) | NF-kB reporter [1, 4] | NF-kB reporter ([1]; agonist: LPS 0.1 ug/mL) | NF-kB reporter ([1]; agonist: MPLA […]) | IRF reporter ([2]; agonist: 3'3'-cGAMP 10 ug/mL) | IRF reporter ([2]; agonist: LPS 0.1 ug/mL) | IRF reporter ([2]; agonist: MPLA […]) | viability score [3]
1 | O=C(Nc1nc(CC(=O)N2CCOCC2)cs1)c1ccccc1 | 1.02 ± 0.073 | 1.02 ± 0.09 | 0.941 ± 0.14 | 0.995 ± 0.053 | 1.24 ± 0.087 | 1.29 ± 0.1 | 1.01 (active)
2 | CN(C)CCCNc1cc(C(C)(C)C)nc2c(-c3ccccc3)cnn12 | 0.172 ± 0.017 | 0.13 ± 0.012 | 1.23 ± 0.18 | 0.0482 ± 0.0069 | 0.0973 ± 0.0058 | 0.712 ± 0.34 | 0.0497 (inactive)
3 | O=C(Nc1cccc(Cl)c1Cl)c1cc2nc(-c3ccco3)cc(C(F)(F)F)n2n1 | 0.9 ± 0.054 | 1.01 ± 0.08 | 0.918 ± 0.055 | 0.864 ± 0.029 | 1.25 ± 0.082 | 1.21 ± 0.16 | 1 (active)
4 | COc1ccc(N(CC(=O)Nc2ccccc2C(F)(F)F)S(C)(=O)=O)cc1 | 0.711 ± 0.14 | 0.672 ± 0.27 | 0.795 ± 0.17 | 0.723 ± 0.074 | 1.03 ± 0.14 | 0.962 ± 0.13 | 0.992 (active)
5 | Cc1nc(N(C)C)nc(C)c1NC(=O)CC(C)C | 0.95 ± 0.066 | 0.92 ± 0.075 | 0.837 ± 0.089 | 1.1 ± 0.055 | 0.967 ± 0.1 | 0.897 ± 0.39 | 1.01 (active)
6 | COc1ccc(C2Nc3ccc(C(=O)c4ccccc4)cc3NC3=C2C(=O)CCC3)c(OC)c1 (stereo not drawn) | 0.77 ± 0.06 | 0.844 ± 0.04 | 1.08 ± 0.095 | 0.933 ± 0.047 | 1.41 ± 0.11 | 1.58 ± 0.17 | 1.01 (active)
7 | Cc1c(C(=O)Nc2cccc3ccccc23)cccc1[N+](=O)[O-] | 0.854 ± 0.25 | 1.2 ± 0.12 | 1.04 ± 0.18 | 0.807 ± 0.034 | 1.22 ± 0.22 | 1.41 ± 0.42 | 0.633 (inactive)
8 | Cc1cccc(C(=O)ON=C(c2ccncc2)c2ccc([N+](=O)[O-])cc2)c1 | 0.806 ± 0.07 | 0.838 ± 0.039 | 1.06 ± 0.099 | 1.03 ± 0.068 | 1.43 ± 0.083 | 1.61 ± 0.14 | 1 (active)
9 | COc1ccc(Cl)cc1C(=O)Nc1ccc(NC(=O)c2ccccc2)cc1 | 0.907 ± 0.079 | 1.12 ± 0.11 | 0.949 ± 0.057 | 0.937 ± 0.023 | 1.34 ± 0.2 | 1.09 ± 0.25 | 1.02 (active)
10 | C=CCN1C(=O)C(=C2C(=O)N(Cc3ccccc3F)c3ccccc32)SC1=S | 1.09 ± 0.1 | 1.02 ± 0.079 | 1.01 ± 0.062 | 0.904 ± 0.039 | 1.37 ± 0.18 | 1.13 ± 0.19 | 1.01 (active)
11 | CCC(C(=O)Nc1cc(Cl)cc(Cl)c1)c1ccccc1 (stereo not drawn) | 0.851 ± 0.05 | 1.16 ± 0.098 | 1.11 ± 0.045 | 1.09 ± 0.083 | 1.11 ± 0.062 | 0.97 ± 0.12 | 0.991 (active)
12 | COC(=O)C1=C(C)NC(C)=C(C(=O)OCCN2CCN(C(c3ccccc3)c3ccccc3)CC2)C1c1cccc([N+](=O)[O-])c1 (stereo not drawn) | 0.231 ± 0.038 | 0.631 ± 0.07 | 0.89 ± 0.051 | 0.138 ± 0.0049 | 0.949 ± 0.11 | 1.1 ± 0.11 | 0.966 (active)
13 | Nc1ccccc1S(N)(=O)=O [Prestw-913] | 0.95 ± 0.19 | 1.07 ± 0.13 | 1.04 ± 0.092 | 0.943 ± 0.062 | 0.991 ± 0.23 | 1.1 ± 0.2 | 0.995 (active)
14 | O=C(NN=Cc1cccc(Cl)c1Cl)c1cc(O)cc(O)c1 | 1.02 ± 0.084 | 0.918 ± 0.092 | 1.07 ± 0.1 | 0.934 ± 0.079 | 1.19 ± 0.22 | 1.3 ± 0.22 | 1.04 (active)

Reference: the supplement of paper PMC10646978
